Consider 60 compounds from PubChem BioAssay AID504766 (The Scripps Research Institute Molecular Screening Center, 2011).

The campaign covered roughly 340,000 compounds. About 3,400 (1%) were called active.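 How the source made its calls: active means inhibition above the mean over all tested compounds plus 3 SD (cut at about 4.2% in these data); inactive means the rest.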 This excerpt belongs to a sample that is enriched for actives.

The target in the test is Nuclear receptor subfamily 0 group B member 1 (Homo sapiens) (UniProt P51843). Kind of test: relief of DAX1 transcriptional repression – cell-based, HEK293, Gal4-DAX1, luciferase luminescence, primary screen (AID 504766).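 Further: 0% = DAX1-transfected cells with DMSO and 100% = empty-vector control cells with DMSO; inhibition shows as a rise in luminescence from relieved DAX1 repression.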 The following applies: HEK293 Gal4-DAX1 luciferase reporter, at 6.75 µM, active compounds read high. For orientation: In a reporter assay the amount or activity of a reporter protein is the signal.
Sequence of Nuclear receptor subfamily 0 group B member 1 (Homo sapiens) (P51843 207-470 limits assumed): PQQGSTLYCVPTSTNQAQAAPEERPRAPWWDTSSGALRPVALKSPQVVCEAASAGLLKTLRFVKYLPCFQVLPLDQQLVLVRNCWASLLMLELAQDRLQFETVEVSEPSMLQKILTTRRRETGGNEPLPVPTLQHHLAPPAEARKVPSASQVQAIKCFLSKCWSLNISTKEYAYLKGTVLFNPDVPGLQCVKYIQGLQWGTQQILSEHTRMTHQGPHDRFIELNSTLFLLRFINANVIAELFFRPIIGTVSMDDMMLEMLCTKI
In general, inhibition refers to the relative decrease from the control value, in per cent. `Cc1csc(=O)n1CCC(=O)OCC(=O)Nc1ccc(N2CCOCC2)cc1`: the inhibition is 0.99% (inactive).

Turning to `O=C(c1ccc(CS(=O)Cc2ccccc2Cl)o1)N1CCN(c2ccccc2)CC1` (stereo not given), the inhibition is 0.5% (inactive).

Turning to `O=C1c2ccccc2C(=O)c2c1cccc2N1CCN(CCO)CC1`, the inhibition is 0% (inactive).

On to `C[C@@H]1CN([C@H](C)CO)C(=O)CCCn2nncc2CO[C@@H]1CN(C)S(=O)(=O)c1cccc(C#N)c1`, for which the inhibition was 2.66% (inactive).

With `O=C(CN1C(=O)NC2(CCc3ccccc32)C1=O)NC1CCCCC1` (stereo not given), the inhibition is -0.26% (inactive).

In the case of `CCc1ccc(C(=O)NN=C2CCCCCC2)s1`, the inhibition is 1.24% (inactive).

Consider `O=C(Nc1ccc(N2CCOCC2)cc1)c1ccc2c(c1)OCO2`, for which the inhibition was 1.98% (inactive).

In the case of `CCN(CC)C(=O)C(=O)Nc1cccc(Br)c1`, the inhibition was 1.59% (inactive).

Take `NC(=O)C1(Nc2ccccc2Cl)CCCC1`: the inhibition is 4.62% (active).

As for `Cc1cc(C)c2cc(C#N)c(N3CCNCC3)nc2c1`, the inhibition is 0.35% (inactive).

Regarding `c1ccc(-c2cc(-c3ccccc3)[nH]n2)cc1`, the inhibition is 5.19% (active).

Regarding `CC1=C(C(=O)N2CCOCC2)CC(CC(=O)NCC2CCCCC2)C(=O)N1Cc1ccc(F)cc1` (stereo not given), the inhibition was 0.65% (inactive).

Consider `COc1ccccc1OCCNC(=O)CCNC(=O)c1ccccc1Cl`, for which the inhibition was 0.98% (inactive).

Consider `CC1C(=O)N(Cc2cn(CC3CCCCC3)nn2)CCS(=O)(=O)N1Cc1ccc(-c2cccc(N(C)C)c2)cc1` (stereo not given), for which the inhibition is 0.14% (inactive).

Consider `CN(CC(=O)O)C(=O)c1ccccc1`, for which the inhibition was 5.67% (active).

With `CN(C)C(CNC(=O)c1cccc(S(=O)(=O)N2CCc3ccccc3C2)c1)c1ccccc1` (stereo not given), the inhibition was -0.17% (inactive).

On to `O=C(NC1CCCCC1)c1cc(C2CC2)on1`, for which the inhibition is 1.17% (inactive).

Consider `CCc1cccc(CC)c1N1C(=O)CC(Sc2ccccc2N)C1=O` (stereo not given), for which the inhibition was 2.47% (inactive).

Turning to `O=c1[nH]c2ccccc2n1C1CCN(CCOc2ccccc2)CC1`, the inhibition is -1.06% (inactive).

`COCOCCn1cc(CN2CCS(=O)(=O)N(Cc3ccc(-c4ccc(OC)cc4)cc3)C(CC(C)C)C2=O)nn1` (stereo not given): the inhibition was -0.18% (inactive).

As to `Cc1nn(C)c(C(=O)NNC(=S)NC2CCCCC2)c1Cl`, the inhibition is -0.26% (inactive).

On to `NS(=O)(=O)c1ccccc1NC(=O)c1c(O)c2ccccc2[nH]c1=O`, for which the inhibition is 4.59% (active).

With `O=[N+]([O-])c1ccc(C(S(=O)(=O)Cc2ccccc2)S(=O)(=O)Cc2ccccc2)cc1`, the inhibition is 1.99% (inactive).

On to `CC(=O)Nc1cccc(-c2csc(Nc3cccc(C)n3)n2)c1`, for which the inhibition is 4.29% (active).

In the case of `CC(Sc1nnnn1C1CCCCC1)C(=O)O` (stereo not given), the inhibition was -0.46% (inactive).

Take `CC(C#N)(NC(=O)CN1CCN(S(=O)(=O)c2cc(C(F)(F)F)ccc2Cl)CC1)C1CC1` (stereo not given): the inhibition was 4.49% (active).

As to `N/C(=N\OC(=O)c1ccc([N+](=O)[O-])cc1)c1ccccn1`, the inhibition is 0.14% (inactive).

Take `CC1CCCCC1NC(=O)Cn1c(=O)cnc2ccccc21` (stereo not given): the inhibition is -1.16% (inactive).

In the case of `Cc1ccc(NC(=O)c2sccc2C)cc1[N+](=O)[O-]`, the inhibition is 5.25% (active).

Consider `O=C(OCc1ccccc1)N1CCC2CC1c1cc(N3CCN(S(=O)(=O)c4cc(Cl)cc(Cl)c4)CC3)ccc12` (stereo not given), for which the inhibition is 1.86% (inactive).

On to `O=C(Nc1ncccc1O)c1ccc(S(=O)(=O)N2CCCCCC2)cc1`, for which the inhibition was 1.6% (inactive).

As to `CN(C)/C=C(/C(=O)c1ccccc1Cl)S(C)(=O)=O`, the inhibition is -0.35% (inactive).

For `CCOC(=O)CSc1nccc(N(C)C)c1C#N`, the inhibition was 0.68% (inactive).

As to `COc1ccc(-c2noc(CCC(=O)N3CCN(c4cccc(C)c4)CC3)n2)cc1`, the inhibition was 0.39% (inactive).

For the compound `O=C(NCc1nnnn1-c1ccc(Cl)cc1)c1ccc([N+](=O)[O-])o1`, the inhibition is 0% (inactive).

As for `Nc1ccc2c(c1)C(O)c1ccc(Cl)cc1-2` (stereo not given), the inhibition was 1.37% (inactive).

For the compound `O=C(Nc1cccn(Cc2ccccc2Cl)c1=O)NC1CCCCC1`, the inhibition is -1.6% (inactive).

Consider `COc1c(N2CCN(C(=S)Nc3ccccc3F)C(C)C2)c(F)cc2c(=O)c(C(=O)O)cn(C3CC3)c12` (stereo not given), for which the inhibition was 4.24% (active).

For `N#Cc1ccsc1NC(=O)CN1CCN(S(=O)(=O)c2cc(Cl)ccc2Cl)CC1`, the inhibition is -0.1% (inactive).

As for `CCOC(=O)c1ccc(NC(=S)Nc2cc(C)cc(C)n2)cc1`, the inhibition was 1.42% (inactive).

As to `O=C(Cc1c(O)c2ccccc2[nH]c1=O)NCc1ccccc1`, the inhibition was 1.32% (inactive).

As for `C[C@@H]1CN([C@@H](C)CO)C(=O)CCCn2nncc2CO[C@@H]1CN(C)S(=O)(=O)c1ccc(-c2ccccc2)cc1`, the inhibition is 0.31% (inactive).

Regarding `Cc1ccc(S(=O)(=O)N2C[C@]3(O)C[C@@H]4C(=O)N(c5ccccc5)C(=O)[C@@H]4C[C@]3(OC(=O)NC3CC3)C2)cc1`, the inhibition was -1.25% (inactive).

`COc1cc(C(=O)N2CCOC23CCN(Cc2ccccc2)CC3)cc(OC)c1OC`: the inhibition was 2.69% (inactive).

With `O=C(CSC(=S)N1CCCCC1)c1c(F)cccc1F`, the inhibition was 8.18% (active).

Consider `CC(OC(=O)c1cccnc1Cl)C(=O)NC1CCCCC1` (stereo not given), for which the inhibition is 2.75% (inactive).

As for `CC(=O)Nc1c(-c2ccc(C)cc2)nc2ccc(Cl)cn12`, the inhibition was 0.08% (inactive).

Take `N#Cc1c(NC(=O)CCCl)sc2c1CCCCC2`: the inhibition was 1.1% (inactive).

In the case of `Cc1cc(C)c2c(=O)n3c(nc2c1)C(CC(C)C)NC(=O)c1cc2ccccc2cc1-3` (stereo not given), the inhibition is 0.81% (inactive).

Consider `CCN(CC)C(=O)Oc1ccc(Br)cc1C(=O)Nc1ccc(F)c(Cl)c1`, for which the inhibition is 4.68% (active).

On to `COc1ccccc1N1CCN(/N=C\C(Br)=C\c2ccccc2)CC1`, for which the inhibition was -0.74% (inactive).

`CC1CN(C(=O)c2cccc(NS(=O)(=O)c3ccc(Br)cc3)c2)CC(C)O1` (stereo not given): the inhibition was 0.52% (inactive).

On to `N#Cc1c(C(F)(F)F)cc(-c2ccc(Cl)cc2)nc1SCC(=O)O`, for which the inhibition is 4.58% (active).

As for `CCOC(=O)N1CCN(C(=O)c2cc3c(-c4ccc(Cl)cc4)nn(C)c3s2)CC1`, the inhibition is 4.96% (active).

For `Cc1ccc(-c2ccc(/C=N/NC(=O)CN3CCOCC3)o2)cc1[N+](=O)[O-]`, the inhibition was -1.47% (inactive).

Regarding `C=CCOc1ccccc1CNn1c(C)n[nH]c1=S`, the inhibition is 0.12% (inactive).

`CN(C)c1ccc(-c2nnc(-c3cccnc3)o2)cc1`: the inhibition is 2.53% (inactive).

Consider `Cn1c(CSCC(=O)Nc2ccccc2)nnc1SCc1ccccc1`, for which the inhibition is -0.77% (inactive).

For the compound `C[C@H](CO)N1C[C@H](C)[C@@H](CN(C)Cc2ccc3c(c2)OCO3)OCc2cnnn2CCCC1=O`, the inhibition was 0.31% (inactive).

For `CNS(=O)(=O)c1ccc(NC(=O)Nc2ccc3c(c2)OCO3)cc1`, the inhibition was 4.23% (active).
